Reference: the supplement of paper PMC10849652
Of roughly 7,900 targets only a part is listed; those with a hit were picked by preference. About 0.6% of all pairs of compound and target were hits. Unmarked numbers belong to inactive results.

Experiments:
Assay in all cases: log2 fold change, soluble protein after heating vs DMSO (PISA); higher = thermal stabilisation; K562 cells, 10 uM, 30 min; active = over 0.2 and 3.5 SD of the protein, either way, in both replicates (recomputed)
[1] = compound: CC[C@@H]1C(=O)N(C)c2cnc(Nc3ccc(C(=O)NC4CCN(C)CC4)cc3OC)nc2N1C1CCCC1
Summary of the method: (§1)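 K562 cells at 2×10^6 cells/mL were exposed to 10 μM compound for 30 min, then aliquots were heated for 3 min across 48°C-58°C, pooled, and extracted in PBS containing 0.5% NP-40 at 4°C. The supernatant after 21,000xg for 90 min was taken as soluble protein and measured by TMTpro 16plex LC-MS/MS with channel sums equalised. Thermal stability is reported relative to control samples, with values from duplicates. Fold changes are given on a log2 scale.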

volasertib = compound: CC[C@@H]1C(=O)N(C)c2cnc(Nc3ccc(C(=O)N[C@H]4CC[C@H](N5CCN(CC6CC6)CC5)CC4)cc3OC)nc2N1C(C)C [volasertib]
Summary of the method: as §1

[2] = compound: CC[C@H](C)N1C=C(C2=C(C=C(C=C21)C3=CN=C(C=C3)N4CCNCC4)C(=O)NCC5=C(C=C(NC5=O)C)C)C
Summary of the method: as §1

epoxomicin = compound: CC[C@H](C)[C@@H](C(=O)N[C@@H]([C@@H](C)O)C(=O)N[C@@H](CC(C)C)C(=O)[C@]1(CO1)C)NC(=O)[C@H]([C@@H](C)CC)N(C)C(=O)C [epoxomicin]
Summary of the method: as §1

[3] = compound: CCn1c(C(=O)N(C2CC2)C2CC2)cc2c3c(ncn3C)c(Nc3cc(C)n(C)n3)nc21
Summary of the method: as §1

[4] = compound: CCn1cc(-c2ccnc3[nH]c(-c4cccc(CN(C)C)c4)cc23)c(-c2ccc(NC(=O)N(C)C)cc2)n1
Summary of the method: as §1

[5] = compound: CN(C)CC(=O)Nc1ccc2[nH]c(=O)c3ccccc3c2c1
Summary of the method: as §1

rosiglitazone = compound: CN(CCOC1=CC=C(C=C1)C[C@H]2C(=O)NC(=O)S2)C3=CC=CC=N3 (racemic) [rosiglitazone]
Summary of the method: as §1

[6] = compound: CN1C2=C(C3=C1C(=O)N(N=C3)CC4=CC(=CC=C4)N)SC(=C2)S(=O)C
Summary of the method: as §1

[7] = compound: CN1CCC(CNc2ccc3ncc(-c4cccc(OC(F)(F)F)c4)n3n2)CC1
Summary of the method: as §1

saracatinib = compound: CN1CCN(CCOc2cc(OC3CCOCC3)c3c(Nc4c(Cl)ccc5c4OCO5)ncnc3c2)CC1 [saracatinib]
Summary of the method: as §1

sotrastaurin = compound: CN1CCN(c2nc(C3=C(c4c[nH]c5ccccc45)C(=O)NC3=O)c3ccccc3n2)CC1 [sotrastaurin]
Summary of the method: as §1

alvocidib = compound: CN1CC[C@H](c2c(O)cc(O)c3c(=O)cc(-c4ccccc4Cl)oc23)[C@H](O)C1 [alvocidib]
Summary of the method: as §1

Tubastatin A = compound: CN1CCc2c(c3ccccc3n2Cc2ccc(C(=O)NO)cc2)C1 [Tubastatin A]
Summary of the method: as §1

[8] = compound: CNC(=O)C1=CC=CC=C1NC2=NC(=NC=C2Cl)NC3=C(C=C(C=C3)N4CCOCC4)OC
Summary of the method: as §1

defactinib = compound: CNC(=O)c1ccc(Nc2ncc(C(F)(F)F)c(NCc3nccnc3N(C)S(C)(=O)=O)n2)cc1 [defactinib]
Summary of the method: as §1

rucaparib = compound: CNCc1ccc(-c2[nH]c3cc(F)cc4c3c2CCNC4=O)cc1 [rucaparib]
Summary of the method: as §1

[9] = compound: CNc1nc(-c2ccc3c(N)n[nH]c3c2)cc(N2C[C@@H](C(=O)NC3CCCCC3)CC[C@H]2C)n1
Summary of the method: as §1

encorafenib = compound: COC(=O)N[C@@H](C)CNc1nccc(-c2cn(C(C)C)nc2-c2cc(Cl)cc(NS(C)(=O)=O)c2F)n1 [encorafenib]
Summary of the method: as §1

[10] = compound: COC(=O)[C@H](CCSC)NC(=O)C1=C(C=C(C=C1)NC[C@H](CS)N)C2=CC=CC=C2
Summary of the method: as §1

Chain of UniProt O95372 (O95372 whole entry, looked up): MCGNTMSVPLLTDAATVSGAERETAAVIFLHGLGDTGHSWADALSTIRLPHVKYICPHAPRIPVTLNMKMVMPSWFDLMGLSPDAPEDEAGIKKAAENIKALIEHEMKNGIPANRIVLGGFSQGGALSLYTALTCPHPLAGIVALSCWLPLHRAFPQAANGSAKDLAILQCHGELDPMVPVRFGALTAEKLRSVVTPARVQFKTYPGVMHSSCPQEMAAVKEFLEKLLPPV
Chain of UniProt O95373 (O95373 whole entry, looked up): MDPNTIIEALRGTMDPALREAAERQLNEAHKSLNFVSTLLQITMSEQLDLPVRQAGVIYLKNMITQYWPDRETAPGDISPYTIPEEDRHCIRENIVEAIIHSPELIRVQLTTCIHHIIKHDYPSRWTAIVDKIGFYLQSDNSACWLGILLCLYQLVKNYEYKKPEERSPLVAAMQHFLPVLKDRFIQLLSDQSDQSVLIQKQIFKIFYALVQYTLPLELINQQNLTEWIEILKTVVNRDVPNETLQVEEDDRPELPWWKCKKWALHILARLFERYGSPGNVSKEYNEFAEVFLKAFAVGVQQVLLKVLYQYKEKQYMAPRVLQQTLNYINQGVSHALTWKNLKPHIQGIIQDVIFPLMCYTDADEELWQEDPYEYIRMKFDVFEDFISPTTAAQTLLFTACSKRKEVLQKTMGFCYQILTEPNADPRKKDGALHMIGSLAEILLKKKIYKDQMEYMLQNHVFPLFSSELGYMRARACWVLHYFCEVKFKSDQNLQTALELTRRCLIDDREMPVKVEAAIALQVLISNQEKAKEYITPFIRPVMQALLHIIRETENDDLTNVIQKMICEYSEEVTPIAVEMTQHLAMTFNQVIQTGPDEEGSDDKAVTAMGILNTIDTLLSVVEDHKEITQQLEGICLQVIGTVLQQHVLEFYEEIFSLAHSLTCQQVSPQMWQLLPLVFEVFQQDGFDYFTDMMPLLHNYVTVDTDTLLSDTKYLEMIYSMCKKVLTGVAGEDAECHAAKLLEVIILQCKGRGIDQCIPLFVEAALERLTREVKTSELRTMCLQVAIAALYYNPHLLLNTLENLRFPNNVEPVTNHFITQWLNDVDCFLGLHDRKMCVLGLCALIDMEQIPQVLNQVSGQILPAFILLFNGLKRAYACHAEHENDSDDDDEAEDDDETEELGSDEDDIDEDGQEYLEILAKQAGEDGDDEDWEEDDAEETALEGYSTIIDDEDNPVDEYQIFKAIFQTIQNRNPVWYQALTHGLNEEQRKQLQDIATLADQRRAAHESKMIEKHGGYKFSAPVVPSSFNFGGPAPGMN
Chain of UniProt P49137 (P49137 whole entry, looked up): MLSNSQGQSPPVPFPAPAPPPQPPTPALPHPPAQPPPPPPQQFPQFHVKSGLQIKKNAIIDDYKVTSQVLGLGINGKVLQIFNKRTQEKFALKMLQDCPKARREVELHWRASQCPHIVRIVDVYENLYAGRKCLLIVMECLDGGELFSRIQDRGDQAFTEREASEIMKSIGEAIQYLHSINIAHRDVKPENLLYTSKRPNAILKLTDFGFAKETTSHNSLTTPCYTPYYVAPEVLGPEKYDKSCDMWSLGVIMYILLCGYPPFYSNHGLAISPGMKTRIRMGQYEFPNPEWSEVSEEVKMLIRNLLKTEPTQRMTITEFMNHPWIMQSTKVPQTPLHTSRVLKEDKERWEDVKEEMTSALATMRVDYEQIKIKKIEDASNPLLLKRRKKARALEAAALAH
Chain of UniProt O95140 (O95140 whole entry, looked up): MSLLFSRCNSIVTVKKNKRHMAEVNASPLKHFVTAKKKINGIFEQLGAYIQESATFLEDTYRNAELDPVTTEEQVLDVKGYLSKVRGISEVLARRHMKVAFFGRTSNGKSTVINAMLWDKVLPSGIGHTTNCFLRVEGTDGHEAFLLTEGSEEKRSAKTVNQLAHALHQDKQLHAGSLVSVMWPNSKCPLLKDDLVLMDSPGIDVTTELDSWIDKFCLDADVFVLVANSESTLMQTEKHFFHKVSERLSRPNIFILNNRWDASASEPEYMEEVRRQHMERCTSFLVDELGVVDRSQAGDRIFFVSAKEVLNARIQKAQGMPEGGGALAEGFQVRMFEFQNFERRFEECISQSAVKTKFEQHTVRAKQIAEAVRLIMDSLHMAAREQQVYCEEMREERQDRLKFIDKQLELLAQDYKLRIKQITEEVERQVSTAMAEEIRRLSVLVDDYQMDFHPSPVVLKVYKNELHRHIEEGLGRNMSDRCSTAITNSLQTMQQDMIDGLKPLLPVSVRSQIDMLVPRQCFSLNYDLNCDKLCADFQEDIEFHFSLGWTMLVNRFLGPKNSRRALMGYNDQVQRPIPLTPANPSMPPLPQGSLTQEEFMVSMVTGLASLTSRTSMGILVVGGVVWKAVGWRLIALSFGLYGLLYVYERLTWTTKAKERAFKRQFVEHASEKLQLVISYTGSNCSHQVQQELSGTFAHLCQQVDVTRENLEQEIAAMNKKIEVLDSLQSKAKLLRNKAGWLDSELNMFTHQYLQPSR
Chain of UniProt Q02750 (Q02750 whole entry, looked up): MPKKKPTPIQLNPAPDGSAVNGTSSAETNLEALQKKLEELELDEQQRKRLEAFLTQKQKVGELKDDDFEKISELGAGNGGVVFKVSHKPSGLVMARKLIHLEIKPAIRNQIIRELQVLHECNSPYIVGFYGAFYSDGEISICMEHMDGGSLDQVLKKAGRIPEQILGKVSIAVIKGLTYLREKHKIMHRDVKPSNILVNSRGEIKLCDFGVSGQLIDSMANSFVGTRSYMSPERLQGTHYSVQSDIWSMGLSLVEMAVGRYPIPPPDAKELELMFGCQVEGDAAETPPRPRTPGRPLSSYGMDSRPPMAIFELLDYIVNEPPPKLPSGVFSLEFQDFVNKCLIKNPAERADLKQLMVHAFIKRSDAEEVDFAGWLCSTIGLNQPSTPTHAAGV
Chain of UniProt Q9BU23 (Q9BU23 whole entry, looked up): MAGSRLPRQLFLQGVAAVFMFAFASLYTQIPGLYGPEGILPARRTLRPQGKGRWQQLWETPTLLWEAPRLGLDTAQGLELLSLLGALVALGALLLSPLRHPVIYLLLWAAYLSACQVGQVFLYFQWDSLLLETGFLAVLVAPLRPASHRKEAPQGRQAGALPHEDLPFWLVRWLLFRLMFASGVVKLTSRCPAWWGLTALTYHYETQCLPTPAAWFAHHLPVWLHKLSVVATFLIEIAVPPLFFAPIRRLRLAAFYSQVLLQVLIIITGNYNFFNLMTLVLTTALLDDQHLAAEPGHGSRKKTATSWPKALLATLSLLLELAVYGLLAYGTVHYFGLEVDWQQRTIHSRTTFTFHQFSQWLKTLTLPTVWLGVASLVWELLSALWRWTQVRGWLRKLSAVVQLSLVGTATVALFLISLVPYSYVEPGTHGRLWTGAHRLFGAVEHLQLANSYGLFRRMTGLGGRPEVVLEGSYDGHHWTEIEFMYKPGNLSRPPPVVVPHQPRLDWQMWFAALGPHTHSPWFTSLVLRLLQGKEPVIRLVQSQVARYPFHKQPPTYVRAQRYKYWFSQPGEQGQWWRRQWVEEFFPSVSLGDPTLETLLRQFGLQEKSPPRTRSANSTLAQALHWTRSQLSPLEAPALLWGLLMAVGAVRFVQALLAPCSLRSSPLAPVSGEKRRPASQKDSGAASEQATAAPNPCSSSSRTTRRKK
Chain of UniProt Q9H3F6 (Q9H3F6 whole entry, looked up): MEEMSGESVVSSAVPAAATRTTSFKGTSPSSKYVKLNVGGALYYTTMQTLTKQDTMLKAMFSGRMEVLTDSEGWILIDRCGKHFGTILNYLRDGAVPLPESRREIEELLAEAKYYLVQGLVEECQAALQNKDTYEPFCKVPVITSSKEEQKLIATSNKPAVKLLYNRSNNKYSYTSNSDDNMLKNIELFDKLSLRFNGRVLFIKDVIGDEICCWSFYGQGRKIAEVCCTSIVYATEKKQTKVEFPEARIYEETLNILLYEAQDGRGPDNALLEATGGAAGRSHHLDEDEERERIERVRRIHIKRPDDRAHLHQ

| Target | log2 fold change [1] | log2 fold change (volasertib) | log2 fold change [2] | log2 fold change (epoxomicin) | log2 fold change [3] | log2 fold change [4] | log2 fold change [5] | log2 fold change (rosiglitazone) | log2 fold change [6] | log2 fold change [7] | log2 fold change (saracatinib) | log2 fold change (sotrastaurin) | log2 fold change (alvocidib) | log2 fold change (Tubastatin A) | log2 fold change [8] | log2 fold change (defactinib) | log2 fold change (rucaparib) | log2 fold change [9] | log2 fold change (encorafenib) | log2 fold change [10] |
| --- | --- | --- | --- | --- | --- | --- | --- | --- | --- | --- | --- | --- | --- | --- | --- | --- | --- | --- | --- | --- |
| KHDC4 (UniProt Q7Z7F0) | -0.063 | -0.236 (active) | 0.107 | 0.036 | -0.045 | -0.057 | 0.137 | 0.035 | 0.071 | -0.014 | -0.139 | 0.027 | -0.15 | 0.052 | 0.019 | -0.058 | -0.058 | 0.023 | 0.008 | -0.023 |
| MAP2K1 (UniProt Q02750) | -0.017 | -0.058 | 0.024 | 0.053 | -0.006 | -0.092 | 0.032 | 0.029 | -0.06 | -0.113 | 0.02 | 0.028 | -0.05 | -0.018 | -0.053 | -0.011 | -0.049 | -0.005 | 0.005 | 0.009 |
| IPO7 (UniProt O95373) | -0.248 (active) | -0.542 (active) | 0.067 | -0.007 | 0.008 | -0.038 | 0.051 | 0.067 | -0.011 | -0.248 (active) | -0.004 | -0.089 | -0.146 | 0.023 | 0.01 | -0.163 | -0.083 | -0.012 | 0.052 | -0.015 |
| LMF2 (UniProt Q9BU23) | -0.109 | -0.332 (active) | -0.027 | 0 | -0.053 | 0.12 | -0.017 | 0.039 | -0.007 | -0.035 | 0.006 | -0.043 | 0.035 | 0.048 | 0.007 | 0 | 0.082 | -0.02 | 0.052 | -0.04 |
| MAPKAPK2 (UniProt P49137) | -0.058 | -0.059 | 0.026 | 0.049 | 0.022 | -0.002 | 0.032 | 0.023 | -0.007 | -0.018 | 0.077 | -0.035 | 0 | -0.006 | -0.01 | -0.013 | 0 | -0.022 | 0.139 | 0.023 |
| MFN2 (UniProt O95140) | -0.1 | -0.23 | 0.011 | 0.047 | -0.004 | 0.011 | 0.009 | 0.03 | -0.011 | -0.213 | -0.005 | 0.045 | -0.012 | 0.02 | -0.024 | -0.066 | 0.041 | 0.058 | -0.006 | -0.026 |
| KCTD10 (UniProt Q9H3F6) | 0.046 | 0.022 | 0.055 | -0.019 | 0 | -0.01 | 0.023 | 0.04 | 0.003 | 0.257 (active) | 0.221 | -0.002 | 0.018 | 0.071 | -0.011 | 0.013 | -0.07 | 0.007 | 0.015 | -0.07 |
| LYPLA2 (UniProt O95372) | 0.049 | -0.033 | 0.018 | 0.521 (active) | 0.025 | -0.05 | 0.108 | -0.021 | -0.053 | 0.098 | -0.063 | -0.039 | -0.126 | 0.018 | 0.007 | -0.09 | -0.041 | -0.01 | -0.031 | 0.087 |
